Data: the supplement of paper PMC13094657
Counter-ions that a name gives are not always drawn. ± gives the standard deviation of the averaged measurements.

The molecules below were run on MDA-MB-231 (assay: kynurenine production, fold change vs DMSO IFNg/TNF control; higher = more kynurenine produced (less inhibition)). Settings: pre-treatment time: 18 h then 24 h IFNg/TNF.
Method in brief: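 MDA-MB-231 cells were seeded in 96-well plates at 7 × 10^4/well and, 24 h later, pre-treated for 18 h with each natural product in 0.1% DMSO. They were then stimulated for 24 h at 37°C with IFNγ (1 U/ml) and TNF (6.25 ng/ml). Supernatants were treated with trichloroacetic acid and p-dimethylaminobenzaldehyde and read at 492 nm against 0–100 μM standards. Kynurenine production is expressed as fold change over cytokine-stimulated vehicle wells on the same plate and, in the first screening round, averaged across duplicate plates.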

| Compound | kynurenine production |
| --- | --- |
| CN1[C@@H]2CC[C@H]1C[C@@H](OC(=O)[C@H](CO)c1ccccc1)C2 [Hyoscyamine hydrobromide] (compound dose: 10 uM) | 0.743 ± 0.061 |
| CCCCCCCCCCCCCC(=O)O[C@@H]1[C@@H](C)[C@@]2(O)[C@@H](C=C(CO)C[C@]3(O)C(=O)C(C)=C[C@@H]23)[C@@H]2C(C)(C)[C@]12OC(C)=O [12-O-tetradecanoyl phorbol-13-acetate] (compound dose: 10 uM) | 0.858 ± 0.021 |
| O=C(O)c1ccc(=O)[nH]c1 [6-hydroxypyridine-3-carboxylic acid] (compound dose: 10 uM) | 0.821 ± 0.09 |
| CN1[C@@H]2CC(O)C[C@H]1[C@@H]1O[C@@H]12 (some centres undefined) [Scopine] (compound dose: 10 uM) | 0.798 ± 0.03 |
| COc1cc(C2OCC3C(c4cc(OC)c(O[C@@H]5O[C@H](CO)[C@@H](O)[C@H](O)[C@H]5O)c(OC)c4)OCC23)cc(OC)c1O[C@H]1O[C@@H](CO)[C@H](O)[C@@H](O)[C@@H]1O (some centres undefined) [Eleutheroside E] (compound dose: 10 uM) | 0.784 ± 0.071 |
| C=C1[C@@H]2CCC3[C@@](CC[C@@H]4[C@H](C(=O)O)C[C@@H](O[C@@H]5O[C@H](CO)[C@@H](OS(=O)(=O)O)[C@H](OS(=O)(=O)O)[C@H]5OC(=O)CC(C)C)C[C@@]34C)(C2)[C@@H]1O (some centres undefined) [Atractyloside (potassium salt)] (compound dose: 10 uM) | 0.945 ± 0.02 |
| COc1cc(C(=O)O[C@H]2[C@@H]3C=CO[C@@H](O[C@@H]4O[C@H](CO)[C@@H](O)[C@H](O)[C@H]4O)[C@@H]3[C@@]3(CO)O[C@@H]23)ccc1O [Picroside II] (compound dose: 10 uM) | 0.919 ± 0.16 |
| COc1ccc(CC2c3cc(OC)c(OC)cc3CCN2C)cc1OC (centres undefined) [Laudanosine] (compound dose: 10 uM) | 0.52 ± 0.037 |
| CC(C)[C@]12O[C@H]1[C@@H]1O[C@]13[C@]1(O[C@H]1C[C@H]1C4=C(CC[C@@]13C)C(=O)OC4)[C@@H]2O [Triptolide] (compound dose: 10 uM) | 0.152 ± 0.021 |
| CC(C)(O)/C=C/C(=O)[C@](C)(O)[C@H]1[C@H](O)C[C@@]2(C)[C@@H]3CC=C4[C@@H](C[C@H](O)C(=O)C4(C)C)[C@]3(C)C(=O)C[C@]12C [Cucurbitacin D] (compound dose: 10 uM) | 0.326 ± 0.083 |
| COc1ccc2c3c1O[C@H]1CC(=O)C=C[C@@]31CCN(C)C2 [Galanthaminone] (compound dose: 10 uM) | 0.7845 ± 0.0068 |
| C=C1CC[C@H]2[C@@H](/C=C(\C)C(=O)[C@@]3(OC(C)=O)C[C@H](C)[C@H](OC(=O)c4ccccc4)[C@@H]3[C@H]1OC(C)=O)C2(C)C [5,15-Diacetyl-3-benzoyllathyrol] (compound dose: 10 uM) | 0.94 ± 0.14 |
| COC(=O)[C@]1(C)CC[C@]2(C)CC[C@]3(C)C4=CC=C5C(=CC(=O)C(O)=C5C)[C@]4(C)CC[C@@]3(C)[C@@H]2C1 [Pristimerin] (compound dose: 10 uM) | 0.0819 ± 0.0029 |
| C=C[C@H]1[C@H](O[C@@H]2O[C@H](CO)[C@@H](O)[C@H](O)[C@H]2O)OC=C2C(=O)OCC[C@H]21 [Sweroside] (compound dose: 10 uM) | 0.832 ± 0.17 |
| CC(C)[C@]12O[C@H]1[C@@H]1O[C@@]13[C@@]1(C)CCC4=C(COC4=O)[C@@H]1C[C@@H]1O[C@@]13C2=O [Triptonide] (compound dose: 10 uM) | 0.218 ± 0.019 |
| CCCC(=O)O[C@@H]1[C@@H](C)[C@@]2(O)[C@@H](C=C(CO)C[C@]3(O)C(=O)C(C)=C[C@@H]23)[C@@H]2C(C)(C)[C@]12OC(=O)CCC [Phorbol 12,13-Dibutyrate] (compound dose: 10 uM) | 0.781 ± 0.034 |
| CC(=O)OC(C)(C)/C=C/C(=O)[C@](C)(O)[C@H]1[C@H](O)C[C@@]2(C)[C@@H]3CC=C4[C@@H](C=C(O)C(=O)C4(C)C)[C@]3(C)C(=O)C[C@]12C [Cucurbitacin E] (compound dose: 10 uM) | 0.19 ± 0.034 |
| C=C[C@@H]1C2=CCOC(=O)C2=CO[C@H]1O[C@@H]1O[C@H](CO)[C@@H](O)[C@H](O)[C@H]1O [Gentiopicroside] (compound dose: 10 uM) | 0.904 ± 0.09 |
| COc1cc2c(cc1OC)-c1c3c(cc4c1[C@H](C2)N(C)CC4)OCO3 [Dicentrine] (compound dose: 10 uM) | 0.432 ± 0.0093 |
